We go through 39 molecules from the supplement of paper PMC8253809.

Values joined by “and” are separate entries in the source; they are usually repeats but may differ in a detail not shown here. Equal entries are not always repeated.

The subject of this assay is SUDIPGVI (diffuse intrinsic pontine glioma line)
In words: growth inhibition (% activity, log2 RLU normalised to DMSO / staurosporine); higher = more growth inhibition. The following applies: 33 µM. In short, it runs like this:
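Approved drugs were tested in triplicate at a single final concentration of about 33 μM for 7 days at 37 °C, 5% CO2, on pHGG cell lines and H9-derived neural stem cells. Readout was CellTiter-Glo luminescence, log2-transformed and scaled per plate to % activity between solvent and positive control wells. The median over replicates gives the growth-inhibition value.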
As to `NC[C@H]1O[C@H](O[C@H]2[C@H](O)[C@@H](O[C@H]3O[C@H](CO)[C@@H](O)[C@H](N)[C@H]3O)[C@H](N)C[C@@H]2N)[C@H](N)C[C@@H]1O`, the growth inhibition is -0.514%.
For the molecule `CN[C@@H]1[C@H](O[C@H]2[C@H](O[C@H]3[C@H](O)[C@@H](O)[C@H](N=C(N)N)[C@@H](O)[C@@H]3N=C(N)N)O[C@@H](C)[C@]2(O)C=O)O[C@@H](CO)[C@H](O)[C@H]1O`, the growth inhibition is -0.665%.
The value for `CN1C[C@@H]2C[C@H]1CN2c1cc2c(cc1F)c(=O)c(C(=O)O)cn2C1CC1` was 3.33%.
The value for `O=C1C(=O)c2ccccc2C(O)=C1C1CCC(c2ccc(Cl)cc2)CC1` (centres undefined) was 2.48%; that for `CCN(CC)C(=O)/C(C#N)=C/c1cc(O)c(O)c([N+](=O)[O-])c1` was -0.299%.
In the case of `CCOC(=O)C1=C(C)NC(C)=C(C(=O)OC)C1c1cccc(Cl)c1Cl` (centres undefined) it was 1.79%; in that of `CCCCCCCCCC(=O)N[C@@H](Cc1c[nH]c2ccccc12)C(=O)N[C@@H](CC(N)=O)C(=O)N[C@@H](CC(=O)O)C(=O)N[C@@H]1C(=O)NCC(=O)N[C@@H](CCCN)C(=O)N[C@@H](CC(=O)O)C(=O)N[C@H](C)C(=O)N[C@@H](CC(=O)O)C(=O)NCC(=O)N[C@H](CO)C(=O)N[C@@H]([C@H](C)CC(=O)O)C(=O)N[C@@H](CC(=O)c2ccccc2N)C(=O)O[C@@H]1C`, -3.09%; in that of `CC(=O)Oc1cc2c(s1)CCN(C(C(=O)C1CC1)c1ccccc1F)C2` (centres undefined), -3.04%.
`Cc1[nH]c(=O)c(C#N)cc1-c1ccncc1`: the growth inhibition came out at 4.48%.
As for `CC[N+](CC)(CC)CCOc1cccc(OCC[N+](CC)(CC)CC)c1OCC[N+](CC)(CC)CC`, the growth inhibition worked out at 3.43%.
The value for `CN1CCN2c3ccccc3Cc3ccccc3C2C1` (centres undefined) was -0.707%.
In the case of `Cc1cn([C@@H]2C[C@@H](O)[C@H](CO)O2)c(=O)[nH]c1=O` it was -10.2%; in that of `Nc1ccc(C(=O)NCC(=O)O)cc1`, 1.49%; in that of `CNC(=C[N+](=O)[O-])NCCSCc1ccc(CN(C)C)o1`, 1.91%.
For `COC1C(O)CC(=O)OC(C)CC=CC=CC(OC2CCC(N(C)C)C(C)O2)C(C)CC(CC=O)C1OC1OC(C)C(OC2CC(C)(O)C(O)C(C)O2)C(N(C)C)C1O` (centres undefined), the growth inhibition is 1.86%.
Turning to `Cc1c(Cl)cccc1Nc1ccccc1C(=O)O`, the growth inhibition is 2.85%.
`CC(=O)OCC(=O)[C@@]12OC(C)(C)O[C@@H]1C[C@H]1[C@@H]3C[C@H](F)C4=CC(=O)C=C[C@]4(C)[C@@]3(F)[C@@H](O)C[C@@]12C`: the growth inhibition is 0.11%.
In the case of `O=C1N=C(O)NC1(c1ccccc1)c1ccccc1` it was 1.87% and 2.15%; in that of `CC[C@H](C)C(=O)O[C@H]1C[C@H](O)C=C2C=C[C@H](C)[C@H](CC[C@@H](O)C[C@@H](O)CC(=O)O)[C@H]21`, -4.73%; in that of `C=C[C@]1(C)C[C@@H](OC(=O)CSC(C)(C)CNC(=O)[C@H](N)C(C)C)[C@]2(C)[C@H](C)CC[C@]3(CCC(=O)[C@H]32)[C@@H](C)[C@@H]1O`, 1.61%.
For `N=C(N)c1ccc2cc(OC(=O)c3ccc(N=C(N)N)cc3)ccc2c1`, the growth inhibition is 0.556%.
Turning to `CCC(=O)NCC[C@@H]1CCc2ccc3c(c21)CCO3`, the growth inhibition is 1.36%.
The value for `OCC(O)CN1CCN(c2ccccc2)CC1` (centres undefined) was -3.65%; that for `CNC(=O)c1cc(Oc2ccc(NC(=O)Nc3ccc(Cl)c(C(F)(F)F)c3)c(F)c2)ccn1` was 4.32%.
In the case of `CCn1cc(C(=O)O)c(=O)c2cnc(N3CCCC3)nc21` it was -0.722%; in that of `Cc1c(-c2ccc(O)cc2)n(Cc2ccc(OCCN3CCCCCC3)cc2)c2ccc(O)cc12`, -5.95%; in that of `Nc1nc2n[nH]nc2c(=O)[nH]1`, 1.16%.
The value for `CCC(C)C1OC2(CCC1C)CC1CC(CC=C(C)C(OC3CC(OC)C(OC4CC(OC)C(O)C(C)O4)C(C)O3)C(C)C=CC=C3COC4C(O)C(C)=CC(C(=O)O1)C34O)O2` (centres undefined) was 3.51%; that for `O=C([O-])[C@H](O)[C@@H](O)[C@H](O)[C@H](O)CO.[Na+]` was 2.94%; that for `CC(C(=O)O)c1ccc(C(=O)c2cccs2)cc1` (centres undefined) was 0.938%.
Regarding `COc1c2occc2cc2ccc(=O)oc12`, the growth inhibition is -9.54%.
In the case of `C[C@@H]1CN(c2c(F)c(N)c3c(=O)c(C(=O)O)cn(C4CC4)c3c2F)C[C@H](C)N1` it was -0.838%; in that of `Cc1cc(=O)n(-c2ccccc2)n1C`, 0.115%.
In the case of `NCCCCCC(=O)O` it was 0.903%; in that of `Nc1nc2[nH]cc(CCc3ccc(C(=O)N[C@@H](CCC(=O)O)C(=O)O)cc3)c2c(=O)[nH]1`, -1.22%; in that of `Cc1onc(-c2ccccc2)c1C(=O)N[C@@H]1C(=O)N2[C@@H]1SC(C)(C)[C@@H]2C(=O)O`, 0.245%.
Take `Nc1cccc2c1CN(C1CCC(=O)NC1=O)C2=O` (centres undefined): the growth inhibition came to 2.41%.
With `COc1ccccc1N1CCN(CC(O)COc2cccc3ccccc23)CC1` (centres undefined), the growth inhibition was 0.873%.
In the case of `CC1CNc2c(cccc2S(=O)(=O)N[C@@H](CCCNC(=N)N)C(=O)N2CC[C@@H](C)C[C@@H]2C(=O)O)C1` (some centres undefined) it was 0.243%.
